SW480 rerep – A quantitative high throughput screen for small molecules that induce DNA re-replication in SW480 colon adenocarcinoma cells | actives 1.8% (n = 340,000) | AID 624297, 2012 | SW480 DNA re-replication, Hoechst DNA content imaging, 48 h | Potency, µM (titrated, usually from 46.1 µM), without a hit: at the top dose re-replication activation, hits mostly activators; note: % of control where 0% means no effect; nearly all actives have a fitted effect of over 55% in size
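Per well, 250 cells were exposed to pinned compound for 48 hr. Nuclear DNA was visualised with Hoechst (40 min, 37 C) and total object intensity recorded by fluorescence scanning.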
ELG1 DNA repair – qHTS screen for small molecules that inhibit ELG1-dependent DNA repair in human embryonic kidney (HEK293T) cells expressing luciferase-tagged ELG1 | HEK293T ELG1-luciferase reporter, luminescence, 16 h; DNA damage induced by 5-fluorouridine | Potency, µM (highest dose often 46.1 µM), for inactives: at the top dose activity change, negative = inhibition, most hits filed as inhibitors | actives 2.3% (n = 330,000); note: % is set by controls: 0 for no effect and ±100 for the full control effect; nearly all actives have a fitted effect of over 55% in size
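Quantitative HTS, concentration-response format. 2,000 cells/well co-treated with 5-fluorouridine and compound, 16 hr in 5% CO2 at 37 °C; ONE-Glo luminescence read after 30 min.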
VP16 counter – VP16 counterscreen qHTS for inhibitors of ROR gamma transcriptional activity; Drosophila S2 Gal4-VP16 UAS-luciferase, luminescence, 20 h; Potency, µM (titrated, usually from 53.6 µM), for inactives: at the top dose activity, negative = inhibition, usual class: inhibitors; actives 3.5% (n = 310,000);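 note: Gal4-VP16 expression switched on by copper sulfate through the metallothionein promoter; % is set by controls: 0 for no effect and ±100 for the full control effect; nearly all actives have a fitted effect of over 50% in size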
RORgamma inh – qHTS for inhibitors of ROR gamma transcriptional activity; actives 5.4% (n = 310,000); Drosophila S2 Gal4-RORgamma UAS-luciferase reporter, 20 h; AID 2551, 2010; Potency, µM (series often up to 53.6 µM), for the others: top-dose activity change, negative = inhibition, usual class: inhibitors; note: % is set by controls: 0 for no effect and ±100 for the full control effect; nearly all actives have a fitted effect of over 60% in size
Target sequence (P51450 whole entry, looked up, the tested form may be a part): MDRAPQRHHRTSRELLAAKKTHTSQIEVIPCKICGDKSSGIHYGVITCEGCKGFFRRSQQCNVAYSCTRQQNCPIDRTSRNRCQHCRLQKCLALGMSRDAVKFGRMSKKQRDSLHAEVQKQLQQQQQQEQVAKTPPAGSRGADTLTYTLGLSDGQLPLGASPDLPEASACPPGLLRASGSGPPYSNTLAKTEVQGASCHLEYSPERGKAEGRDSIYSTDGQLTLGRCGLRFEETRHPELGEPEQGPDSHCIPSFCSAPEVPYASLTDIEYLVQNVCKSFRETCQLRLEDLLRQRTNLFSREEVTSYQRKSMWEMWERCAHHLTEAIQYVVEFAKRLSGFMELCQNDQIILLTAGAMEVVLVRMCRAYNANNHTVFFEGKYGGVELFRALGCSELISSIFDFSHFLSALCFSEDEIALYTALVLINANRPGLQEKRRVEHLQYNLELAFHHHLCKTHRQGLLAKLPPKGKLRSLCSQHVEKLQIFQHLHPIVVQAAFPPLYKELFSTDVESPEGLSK
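Stably transfected Drosophila Schneider cells are the test system, with ROR gamma fused to Gal4 and luciferase under UAS control; luminescence is read after 20 hr of 700 uM copper sulfate induction at ambient temperature.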
MCF10A rereplic – A quantitative high throughput screen for small molecules that induce DNA re-replication in MCF 10a normal breast cells | MCF 10A DNA re-replication, Hoechst nuclear intensity, 48 h | Potency, µM (doses to about 46.1 µM), inactives show at the top dose activity, positive = re-replication, usual class: activators | actives 2.9% (n = 350,000); note: % of control where 0% means no effect; nearly all actives have a fitted effect of over 50% in size
Active calls of the source: *; u = inconclusive; x = not tested or not shown; [ ] = remark or other dose. A selection: hits, their analogues and other compounds. The true share with any hit is near 10%. Calls come from the whole dose curve; as a rule, active = well fitted curve in the direction sought with a large enough effect; inconclusive = small, poorly fitted or top-dose-only effect, or another doubt; inactive = no such curve, though single readings can be large; an effect the other way counts as inactive or inconclusive. Potency is the fitted concentration of half-maximal effect.

SMILES	SW480 rerep	ELG1 DNA repair	VP16 counter	RORgamma inh	MCF10A rereplic
Nc1c[n+](N2CCOCC2)no1	x	x	-3%	12%	x
COc1ccccc1NS(=O)(=O)c1cc(Cl)ccc1OC	1%	0%	-11%	2%	20%
O=C(C[C@H]1C/C=C\C[C@H](NC(=O)OCC2c3ccccc3-c3ccccc32)C(=O)OC[C@H]2CCCN2C1=O)NCCO	-8%	20%	x	x	-2%
CCOC(=O)c1c(NC(=O)N/N=C/c2ccc(O)c(OC)c2)sc(C(C)=O)c1C	x	4.6µM*	-3%	-18%	x
O=C(O)c1cccc(NC(=S)N/N=C/c2ccccc2OCc2ccc(Br)cc2)c1	10%	u	-6%	13µM*	2%
Cc1nc2ccc(-c3nc4ccc(N)cc4[nH]3)cc2[nH]1	-10%	u	8.9µM*	11µM*	8%
CC(C)(C)OC(=O)N1O[C@H]2C[C@@H]1[C@@H]1[C@@H]2N=NN1C12CC3CC(CC(C3)C1)C2	21µM*	3%	x	x	-3%
Nc1nonc1-n1nnc(C(=O)N/N=C/c2cc(Br)cs2)c1-c1ccccc1	6%	-19%	5µM*	6.3µM*	5%
Cc1cc(C(=O)COC(=O)Cc2n[nH]c(=O)c3ccccc23)c(C)n1-c1cccc(C(F)(F)F)c1	-2%	23µM*	u	u	17%
CC(C)(C)OC(=O)NCCCCC1=CC2=CC(=O)C(C)(OC(=O)C3CCCC3)C(=O)C2=CO1 (stereo not given)	x	x	-16%	-1%	x
N#CCCN/N=C(\Cc1nc2ccccc2[nH]1)c1ccccc1	0%	6%	7%	26%	2%
O=C(CCCCCNC(=S)Nc1ccc(Cl)cc1)C[N+](=O)[O-]	-6%	-3%	0%	-10%	41%
O=S(=O)(c1ccc(-c2cn3ccccc3n2)cc1)N1CCOCC1	-13%	9%	3%	u	14%
COc1cc2[nH]c(=S)nc(NCCC(C)C)c2cc1OC	-4%	0%	8.9µM*	4.5µM*	3%
Cc1ccc(NC(=O)c2cnc(N3CCN(c4ccccn4)CC3)c3ccccc23)c(Br)c1	u	u	u	u	18µM*
O=C(NCc1cc([N+](=O)[O-])ccc1O)c1cccc(NS(=O)(=O)c2ccccc2)c1	-3%	-13%	13µM*	11µM*	0%
O=C1C2C3C=CC(C3)C2C(=O)N1/N=C/c1ccc(-c2ccccc2[N+](=O)[O-])o1 (stereo not given)	0%	u	3%	u	u
O=C(CN1C(=O)NC(c2ccccc2)(c2ccccc2)C1=O)N1CCOCC1	-14%	7%	x	x	-9%
CC1CCN(c2ccc(NC(=O)c3ccc([N+](=O)[O-])o3)cc2)CC1	9.2µM*	u	x	x	3.3µM*
Cc1ccnc(NC(=O)/C=C/c2ccccc2Cl)c1	u	u	5.6µM*	3.5µM*	9%
Cc1c(-c2cccc(Cl)c2)nc2ccccc2c1C(=O)NC1CC1	-7%	-4%	8%	-1%	19%
COC(=O)/C=C/C(=O)Nc1cccnc1	21%	14%	14%	11µM*	u
O=[N+]([O-])c1ccc(Nc2nc(N3CCOCC3)nc(N3CCOCC3)n2)cc1	-20%	x	x	x	2%
COc1ccc(C(=O)Nc2sc(C(=O)N(C)C)c(C)c2C#N)cc1[N+](=O)[O-]	u	2%	16µM*	u	-62%
CC(=O)CCC(=O)OCC(=O)c1ccc(C(F)(F)F)cc1	28%	u	0%	11%	1%
SMILES	SW480 rerep	ELG1 DNA repair	VP16 counter	RORgamma inh	MCF10A rereplic
COc1ccc(-c2cc(C3C4C=CCC(C)C4C(=O)N3Cc3ccccc3)ccc2F)cc1 (stereo not given)	x	x	-15%	-3%	x
COc1ccc(C2C(C(=O)N3CCCCC3)c3ccccc3C(=O)N2C)cc1 (stereo not given)	u	-2%	-3%	-4%	12µM*
S=C(Nc1nc2c(s1)CCCC2)NC1CC1	-17%	u	1.8µM*	1.3µM*	-1%
CC(Cc1cccs1)NC(=O)Nc1ccccc1 (stereo not given)	3%	u	22%	19%	-11%
Cc1ccc(C(=O)NN(C)c2nc3ccccc3nc2C(F)(F)F)cc1	13µM*	-13%	-12%	-6%	4.6µM*
COc1ccccc1NC(=S)NCc1ccc(F)cc1	-1%	-11%	u	32µM*	u
Cc1cccnc1CCNC(=O)c1ccc(OC2CCN(Cc3ccccn3)CC2)cc1	-19%	u	u	14µM*	3%
Cc1ccc(Cn2nnc3c(=O)[nH]c(C4CCCN(C(=O)Nc5ccc(F)cc5)C4)nc32)cc1 (stereo not given)	-10%	16µM*	8%	34%	15%
Cc1nc(-c2ccccc2)sc1-c1ccn[nH]1	-28%	u	u	-43%	u
O=C(Cc1ccc(Cl)cc1)Nc1ccc(N2CCN(C(=O)c3ccco3)CC2)c(Cl)c1	4%	13µM*	-12%	u	u
CCC(=O)N1CCN(c2ccc(NC(=O)c3ccc([N+](=O)[O-])o3)cc2)CC1	0%	-16%	-22%	-14%	11%
COc1ccc(C2CC(=O)c3cnc(N4CCN(Cc5ccccc5)CC4)nc3C2)cc1 (stereo not given)	14%	u	u	u	16%
CC(C)c1ccc(C2CC(c3ccc(Br)cc3)=NN2C(N)=S)cc1 (stereo not given)	28%	u	5.6µM*	1.8µM*	u
Cc1ccc2oc(-c3ccccc3)nc2c1	1%	u	u	u	-3%
CC(=O)c1ccc(NC(=S)Nc2ccc3[nH]c(=O)[nH]c3c2)cc1	-46%	4%	5%	0%	0%

Screening data from PubChem BioAssay.
